Among the data in PubChem BioAssay AID2576 (National Center for Advancing Translational Sciences (NCATS), 2010) are Potency values, retold here.

Where “and” joins values, the source holds several entries; their conditions need not be identical. Equal values may be shown once. Inconclusive results are not listed. A call without a number means that no potency is given here. Some structures have more than one record in an assay (separate samples or runs), and their calls can disagree. Calls of active or inactive are those of the source. Calls come from the whole dose curve; as a rule, active = well fitted activation curve with a large enough effect; inconclusive = small, poorly fitted or top-dose-only effect, or effect the other way; inactive = flat fitted curve, though single readings scatter.

Sequence of Pyruvate kinase PKM (Homo sapiens) (P14618 whole entry, looked up, canonical isoform): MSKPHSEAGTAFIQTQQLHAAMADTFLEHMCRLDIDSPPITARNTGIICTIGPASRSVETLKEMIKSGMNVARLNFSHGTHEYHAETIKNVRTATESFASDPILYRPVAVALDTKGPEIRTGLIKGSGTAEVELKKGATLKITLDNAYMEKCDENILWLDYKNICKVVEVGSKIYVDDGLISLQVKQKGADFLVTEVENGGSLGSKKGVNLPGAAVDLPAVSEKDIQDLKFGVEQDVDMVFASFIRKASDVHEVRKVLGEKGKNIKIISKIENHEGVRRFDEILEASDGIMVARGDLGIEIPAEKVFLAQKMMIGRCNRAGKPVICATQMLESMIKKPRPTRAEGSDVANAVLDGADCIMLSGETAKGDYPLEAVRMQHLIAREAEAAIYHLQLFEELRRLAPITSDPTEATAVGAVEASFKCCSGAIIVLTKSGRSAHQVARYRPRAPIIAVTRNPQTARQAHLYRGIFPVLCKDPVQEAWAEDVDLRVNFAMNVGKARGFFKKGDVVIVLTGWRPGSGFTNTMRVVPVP

The assay concerns the target Pyruvate kinase PKM (Homo sapiens) (UniProt P14618). Briefly: Secondary LDH Assay for Activators of Human Pyruvate Kinase M2 isoform: for Probe SAR. As to conditions: purified hPK-M2, LDH-coupled NADH fluorescence kinetic; series mostly up to 58.4 µM. From the text:
NIH Chemical Genomics Center [NCGC] Matthew G. Vander Heiden, M.D., Ph.D. [Harvard Medical School, 77 Avenue Louis Pasteur, Boston, MA 02115] NCGC Assay Overview: Human pyruvate kinase muscle 2 (hPK-M2)enzyme was supplied as a highly purified (>95% pure) preparation from Harvard Medical School and a secondary assay was used to evaluate compounds. This assay couples the formation of pyruvate from hPK-M2 using lactate dehydrogenase (LDH) and NADH. The depletion of NADH is followed in a fluorescent-based kinetic assay that follows the formation of pyruvate to lactate, as catalyzed LDH (described by Hannaert et al., 2002)1 Pyruvate kinase substrates, PEP and ADP, were present in the assay at 0.1 mM and 4 mM respectively. In this kinetic assay initial rates were determined by following the fluorescence of NADH depletion.
NCGC Assay Protocol Summary: Three uL of substrate mix (final concentration, 50 mM Tris-Cl pH 8.0, 200 mM KCl, 15 mM MgCl2, 0.1 mM PEP, 4.0 mM ADP, and 0.2 mM NADH) was dispensed into black-solid 1536 well plates. 23 nL of compounds were delivered by a pin tool and 1 uL of enzyme mix (final concentrations, 10 nM hPK-M2 and 1 uM of LDH) was added. Plates were immediately placed in ViewLux (Perkin Elmer) and NADH fluorescence was determined at 30 second exposure intervals for between 3 and 6 minutes. Data were normalized to the uninhibited and EC100 activation using known activators such as fructose-bis-phosphate.
On to `COc1ccccc1OC1=NS(=O)(=O)c2ccccc21`, for which the Potency result was “inactive”.
Regarding `Cc1ccc(NS(=O)(=O)c2cc3c(cc2F)NC(=O)CC3)cc1C`, the Potency was 2.59 µM (active).
The entry for `O=C1c2ccccc2C(=O)N1c1cccc2ncccc12` is “inactive”.
The value for `Cc1cc2c(s1)c1cnn(Cc3ccccc3F)c(=O)c1n2C` was “inactive and 291 nM (active)”; that for `CNc1cccc(S(=O)(=O)N2CCN(S(=O)(=O)c3ccc4c(c3)OCCO4)CC2)c1` was “inactive”.
The value for `Cc1ccc(NS(=O)(=O)c2cccc(Cl)c2)cc1C` was “inactive”.
For the compound `Cc1ccc(NS(=O)(=O)c2cc3c(cc2N(C)C)CCC(=O)N3)cc1C`, the Potency was 1.46 µM (active).
The figure for `Cc1ccc(NS(=O)(=O)c2ccc3c(c2)CCC(=O)N3)cc1` is 5.17 µM (active); for `Cc1ccc(NS(=O)(=O)c2cc3c(cc2-c2cn[nH]c2)NC(=O)CO3)cc1C` it is “inactive”.
The entry for `O=C1CCc2cc(S(=O)(=O)Nc3ccccc3Cl)ccc2N1` is “inactive”; for `Cc1cc2c(s1)c1cnn(Cc3cc(F)ccc3F)c(=O)c1n2C` it is 0.447 µM (active).
Consider `COc1ccccc1N1C(=O)c2ccccc2C1=O`, for which the Potency result is “inactive”.
Consider `COc1cccc(Cn2ncc3c4sc(S(C)=O)cc4n(C)c3c2=O)c1` (stereo not given), for which the Potency was 410 nM (active) and 206 nM (active).
The value for `O=C1CCc2cc(S(=O)(=O)Nc3ccc(F)cc3)ccc2N1` was “inactive”.
The entry for `O=C1c2ccccc2C(=O)N1Cc1ccncc1` is “inactive”; for `Cc1ccccc1NS(=O)(=O)c1ccc2c(c1)CCC(=O)N2` it is 6.51 µM (active); for `COc1ccc(OC2=NS(=O)(=O)c3ccccc32)cc1` it is “inactive”.
For the compound `Cc1ccc(NS(=O)(=O)c2cc3c(cc2Cl)CCC(=O)N3)cc1C`, the Potency was 0.461 µM (active).
As for `Cc1ccn2c(NC3CCCCC3)c(-c3ccc(C)o3)nc2c1`, the Potency result is “inactive”.
With `Cc1ccc(NS(=O)(=O)c2ccc3c(c2)CCCC(=O)N3)cc1C`, the Potency result is “inactive”.
Take `Cc1ccc(NS(=O)(=O)c2ccc(N3CCCC3=O)cc2)cc1C`: the Potency result was “inactive”.
The value for `O=C1c2ccccc2C(=O)N1c1cncc2ccccc12` was “inactive”.
Consider `O=C1c2ccccc2C(=O)N1c1cccc2ccncc12`, for which the Potency result is “inactive”.
The value for `Cc1ccccc1OC1=NS(=O)(=O)c2ccccc21` was “inactive”; that for `O=C1c2ccccc2C(=O)N1c1cc(=O)c2ccccc2[nH]1` was “inactive”.
The entry for `O=C1c2ccccc2C(=O)N1C1CCCCC1` is “inactive”; for `COc1ccc(S(=O)(=O)Nc2ccc(C)c(C)c2)cc1` it is “inactive”; for `Cc1ccc(N[S+](=O)([O-])c2cc3c(cc2CCc2ccccc2)NC(=O)CO3)cc1C` it is “inactive”.
The entry for `O=C1c2ccccc2C(=O)N1c1noc2ccccc12` is “inactive”.
With `Cc1ccc(OC2=NS(=O)(=O)c3ccccc32)cc1`, the Potency result was “inactive”.
Turning to `Cc1nc(-c2ccc(S(=O)(=O)Nc3ccc(C)c(C)c3)s2)cs1`, the Potency entry was “inactive”.
For the compound `O=S1(=O)N=C(Oc2cccc(Cl)c2)c2ccccc21`, the Potency result is “inactive”.
The value for `Cc1ccc(-c2nc3cnccn3c2Nc2ccc(C(C)C)cc2)o1` was “inactive”.
The value for `O=S1(=O)N=C(Oc2ccccc2Cl)c2ccccc21` was “inactive”.
The entry for `Cc1ccc(N(C)S(=O)(=O)c2ccc3c(c2)CCC(=O)N3)cc1C` is “inactive”; for `Cc1ccc(NS(=O)(=O)c2cc3c(cc2/C=C/c2ccccc2)NC(=O)CO3)cc1C` it is “inactive”.
Take `COc1cccc(N2C(=O)c3ccccc3C2=O)n1`: the Potency entry was “inactive”.
The entry for `Cc1ccc(NS(=O)(=O)c2ccc(Cl)cc2)cc1C` is “inactive”.
In the case of `O=C1c2ccccc2C(=O)N1c1ccc(O)cc1`, the Potency result is “inactive”.
The value for `O=C1c2ccccc2C(=O)N1c1ccc2ncccc2c1` was “inactive”.
